JMJD2E inh: blocks human JMJD2E demethylase activity. actives 1.6% (n = 230,000). JMJD2E catalytic domain, FDH-coupled NADH fluorescence (FDH is formaldehyde dehydrogenase). B2RXH2. Potency, µM (highest dose often 57.1 µM), for the others: top-dose activity change, negative = inhibition, usual class: inhibitors;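 note: potency is the fitted concentration of half-maximal effect; 0% = wells with enzyme and -100% = buffer wells without enzyme; nearly all actives have a fitted effect of over 50% in size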
NPSR antagonist: neuropeptide S receptor (human) antagonism, cAMP | CHO-NPSR cells, cAMP TR-FRET, antagonist mode | actives 1% (n = 220,000) | Potency, µM (series often up to 38.3 µM), for the others: at the top dose activity change, negative = inhibition, hits mostly inhibitors | Q6W5P4; active = well fitted curve in the direction sought with a large enough effect; inconclusive = small, poorly fitted or top-dose-only effect, or another doubt; inactive = no such curve, though single readings can be large; an effect the other way counts as inactive or inconclusive; note: potency is the fitted concentration of half-maximal effect; nearly all actives have a fitted effect of over 50% in size
ALDH1A1 block: blocks purified human ALDH1A1 activity | P00352 | Purified ALDH1A1, NADH fluorescence, propionaldehyde substrate | Potency, µM (highest dose often 75.3 µM), for the others: at the top dose activity, negative = inhibition, usual class: inhibitors | actives 7.3% (n = 220,000);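 note: potency is the fitted concentration of half-maximal effect; plate controls were no enzyme wells and a reference inhibitor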
Target sequence (P00352 whole entry, looked up): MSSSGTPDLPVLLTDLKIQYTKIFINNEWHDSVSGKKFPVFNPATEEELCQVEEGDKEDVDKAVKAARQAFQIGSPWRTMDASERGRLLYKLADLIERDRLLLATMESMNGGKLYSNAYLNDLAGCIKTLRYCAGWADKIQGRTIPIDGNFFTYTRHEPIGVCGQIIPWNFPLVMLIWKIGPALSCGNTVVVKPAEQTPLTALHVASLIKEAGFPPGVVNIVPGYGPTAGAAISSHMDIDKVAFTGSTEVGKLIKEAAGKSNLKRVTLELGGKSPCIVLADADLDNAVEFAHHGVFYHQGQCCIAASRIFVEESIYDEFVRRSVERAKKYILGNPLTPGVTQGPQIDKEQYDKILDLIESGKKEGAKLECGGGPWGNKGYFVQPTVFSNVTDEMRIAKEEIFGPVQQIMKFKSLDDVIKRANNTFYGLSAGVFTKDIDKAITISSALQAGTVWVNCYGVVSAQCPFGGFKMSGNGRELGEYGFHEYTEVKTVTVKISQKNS
FBPA coupling cs: coupling enzyme interference in Giardia aldolase counter-screen | coupling enzyme system counterscreen, AmpLite Red fluorescence | activity change, negative = inhibition, % at 58.2 µM, hits read low | actives 0.67% (n = 290,000); in the data active = activity change below about -30%
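Fluorescence at 525 nm excitation and 598 nm emission measured inhibition of the coupled detection system without aldolase. Compounds (at 57.5 uM final) were preincubated 10 min at room temperature with coupling enzyme reagent before a 20 min substrate/AmpLite Red step.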
GoLoco inh red: inhibitors of human Gai1-RGS12 GoLoco interaction (red fluorophore) | P63096 | Gai1:RGS12 GoLoco peptide FP, rhodamine, 10 min | Potency, µM (titrated, usually from 61.6 µM), without a hit: at the top dose activity, negative = inhibition, hits mostly inhibitors | actives 0.44% (n = 230,000) | AID 880; active = well fitted inhibition curve with a large enough effect, not every such curve was filed as active; inactive = no such curve, though single readings can be large or run the other way; note: potency is the fitted concentration of half-maximal effect; nearly all actives have a fitted effect of over 30% in size
Sfp PPTase inh: blocks B. subtilis Sfp PPTase activity; Biochemical Sfp PPTase activity, qHTS; Potency, µM, inactives show largest response in the series, negative = inhibition, actives largely listed as inhibitors; actives 3.5% (n = 310,000); active = well fitted curve in the direction sought with a large enough effect; inconclusive = small, poorly fitted or top-dose-only effect, or another doubt; inactive = no such curve, though single readings can be large; an effect the other way counts as inactive or inconclusive;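 note: the enzyme is Sfp with the accession as filed and its product quenches rhodamine fluorescence; potency is the fitted concentration of half-maximal effect; 0% = enzyme reaction without inhibitor and -100% = no enzyme wells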
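Step 1, compound plus 15 nM Sfp-PPTase, 15 min, room temperature. Step 2, add rhodamine-CoA (5 uM) and BHQ-2-YbbR (12.5 uM). Step 3, read 525/598 nm fluorescence at 0 and 30 min.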
* hit, by the source's call; u = inconclusive; x = not tested or not shown; [ ] = remark or other dose. An excerpt weighted towards active compounds, which were near 8.5% of everything screened. Unless noted, calls come from the whole dose curve; as a rule, active = well fitted inhibition curve with a large enough effect (not every such curve was filed as active); inconclusive = small, poorly fitted or top-dose-only effect, or another doubt; inactive = no such curve, though single readings can be large or run the other way. Unless noted, % is set by controls: 0 for no effect and ±100 for the full control effect.

SMILES | JMJD2E inh | NPSR antagonist | ALDH1A1 block | FBPA coupling cs | GoLoco inh red | Sfp PPTase inh
O=C(c1ccc(F)cc1)C1CCN(S(=O)(=O)c2ccccc2)CC1 | -1.8% | 7.3% | u | 1.2 | -9.4% | -1.6%
Cc1cc(Br)cc2cn[nH]c12 | 2.8% | 3.9% | -10.8% | -1.1 | 2.8% | 25.3%
Cc1ccc(Cl)cc1N1CCN(C(=O)C(C)n2ncn3cccc3c2=O)CC1 (configuration not stated) | x | x | x | 0.1 | x | -6.5%
Cc1nnc(NC(=O)CSc2nnc(-c3ccco3)n2C(C)C)s1 | x | x | x | 1.6 | x | 4.6%
C(C#CCCCCCCCCC[n+]1ccccc1)#CCCCCCCCCC[n+]1ccccc1 | x | x | x | -0.4 | x | 50.1µM*
CCOC(=O)C1=C(C)NC2=C(C(=O)c3ccccc32)C1c1ccc([N+](=O)[O-])o1 (configuration not stated) | 8.5% | u | u | 2.6 | 7.0% | 35.5µM*
O=C(O)CCc1ccc(-c2cccs2)n1Cc1ccco1 | u | -5.4%[46.1 µM] | u | 11.2 | -9.5% | 25.1µM*
COCCNC(=O)c1cn(CCOC)c(=O)c2c1c1ccccc1n2C | x | x | x | -2.0 | x | 3.9%
Cc1[nH]c(C)c(S(=O)(=O)NCc2ccco2)c1C(=O)N1CCCCC1 | x | x | x | -0.7 | x | 9.5%
CN(C)/C=C/C(=O)c1ccn(S(=O)(=O)c2ccccc2)c1 | x | x | x | 1.6 | x | 12.4%
O=C(CN1CCN(S(=O)(=O)c2ccc(Cl)cc2)CC1)c1ccc(O)c(O)c1 | x | x | x | x | x | 56.2µM*
C=C(C)C1Cc2c(C)nn(-c3nc(C)cc(C)n3)c2C1 (configuration not stated) | -4.6% | u | 20µM* | 0.4 | 2.0% | 7.6%
COc1cc(/C=C2\SC(=S)NC2=O)ccc1OS(=O)(=O)c1ccccc1 | -11.5% | -37.1% | 6.31µM* | 6.1 | 27.0% | 50.1µM*
COC(=O)CCCCCN1C(=O)/C(=C\c2ccncc2)SC1=S | -14.5% | -0.1% | 25.1µM* | -0.1 | -2.5% | -2.7%
COCCn1c(SCc2ccc(OC)c(F)c2)nnc1-c1ccncc1 | x | x | x | -0.1 | x | 9.8%
CSc1nc(C)c2cc(C)oc2n1 | -24.8% | -12.9%[46.1 µM] | -5.3% | -0.6 | -3.3% | 4.1%
COc1ccc(C(=O)N2CCC(C(=O)Nc3ccccc3OC)CC2)cc1 | 1.0% | -9.7%[46.1 µM] | -0.1% | -5.7 | -5.4% | 4.9%
CCCN(CCC)C(=O)c1oc2ccccc2c1NC(=O)Cc1cccc(OC)c1 | x | x | x | 0.3 | x | 1.9%
Nc1ncnc(Sc2ncccn2)c1[N+](=O)[O-] | u | -22.0% | -12.1% | -3.3 | 19.1% | 35.5µM*
O=C(NC1CCCCC1)C(c1cccnc1)N(C(=O)c1ccc(Cl)nc1)C1CCCCC1 (configuration not stated) | -2.9% | -1.3% | 8.3% | 6.1 | 2.8% | -7.8%
CCCC(C)c1nnc(NC(=O)CS(=O)(=O)Cc2ccccc2)s1 (configuration not stated) | -1.6% | -3.8%[46.1 µM] | 25.1µM* | x | 0.4% | -29.4%
CCOC(=O)C1CCN(Cc2ccccc2C(F)(F)F)CC1 | u | -21.4%[46.1 µM] | u | 1.5 | -2.0% | -19.8%
O=C(NCC1CCCO1)/C(=C/c1cn(-c2ccccc2)nc1-c1cccnc1)NC(=O)c1ccccc1 (configuration not stated) | -5.0% | -33.8% | 0.562µM* | 3.1 | 7.3% | 6.3%
CCc1nn2c(NCCOC)cc(C)nc2c1-c1ccc(F)cc1 | u | -42.5% | u | 1.2 | 1.1% | -9.0%
CC1CCCCN1S(=O)(=O)c1cnc(Cl)c(Br)c1 (configuration not stated) | 0.4% | -26.3% | 2.51µM* | 4.2 | 4.9% | 8.1%
SMILES | JMJD2E inh | NPSR antagonist | ALDH1A1 block | FBPA coupling cs | GoLoco inh red | Sfp PPTase inh
COC(=O)NC(NC(=S)Nc1ccc([N+](=O)[O-])cc1)C(Cl)(Cl)Cl (configuration not stated) | -15.6% | -11.8% | 20µM* | 0.8 | 3.1% | -5.5%
CCOC(=O)C1(C)/C(=N/Nc2ccccc2OC)C(=O)C(=O)N1c1ccccc1 (configuration not stated) | 25.1µM* | -29.0% | 23.8µM* | -6.6 | 28.4% | -23.1%
Nc1ncc(Br)cc1S(=O)(=O)NCCc1ccccc1 | x | x | x | x | x | 9.2%
O=C(NCCc1nnc2ccc(SCC(=O)N3CCCC3)nn12)c1ccc(F)cc1 | x | x | x | 2.4 | x | 13.1%
CCCCCCCCCC[n+]1cccc2c3ccccc3ccc21 | u | u | u | 5.5 | 10µM* | u
Cc1ccc(NNS(=O)(=O)c2ccc(C)cc2)cc1 | 17.8µM* | -18.4%[46.1 µM] | 6.31µM* | x | -41.7% | 39.8µM*
Cn1c(SCC(=O)NNC(=O)Nc2ccccc2)nnc1-c1ccccc1 | 12.6% | 12.2% | x | -1.2 | 4.4% | 12.9%
COc1cccc(/C=N/Nc2nn3cnnc3c3ccccc23)c1O | 17.8µM* | -10.4%[46.1 µM] | 0.4% | -1.1 | 29.3% | 14.9%
Clc1ccc(OCCOCCN2CCCCC2)c(Br)c1 | -25.4% | 3.3%[46.1 µM] | -2.4% | 1.3 | -17.4% | 56.2µM*
Cc1cc(NC(=O)CSc2ccc(F)cc2)no1 | 5.9% | 6.7% | -3.0% | 0.6 | -6.9% | 14.0%
Cc1ccc(C)c(NC(=O)CSc2ccc(-c3ccco3)nn2)c1 | 10.4% | -1.7%[46.1 µM] | 3.16µM* | 2.4 | 47.1% | 14.1µM*
CC1CCc2c(sc3ncnc(SCC(=O)Nc4ccc(C(=O)O)cc4)c23)C1 (configuration not stated) | x | x | x | 11.9 | x | -6.5%
Cc1nc(NS(=O)(=O)c2ccc(Br)cc2)c2c3c(sc2n1)CCC3 | -17.1% | 1.8%[46.1 µM] | 12.6µM* | 14.5 | 1.9% | 2.0%
Cc1ccc(C)c(N2CCN(C(=O)c3ccc4nc(-c5ccco5)c(-c5ccco5)nc4c3)CC2)c1 | u | -23.9%[46.1 µM] | u | x | 17.4% | 20µM*
COc1ccc(Cl)cc1NS(=O)(=O)c1ccc(S(=O)(=O)N2CCCC2)cc1 | -3.6% | -27.8%[46.1 µM] | 28.2µM* | 0.1 | 12.5% | -3.4%
CC(C)(C)OC(=O)NS(=O)(=O)Nc1ccccc1Br | x | x | x | 1.7 | x | 0.5%
COc1ccc(Nc2nnc(SCC(=O)Nc3ccc4[nH]c(=O)[nH]c4c3)s2)cc1 | -10.3% | -10.0% | 15.8µM* | 1.5 | 8.0% | -14.5%
O=C(Nc1cccnc1)c1sc2cccc(F)c2c1Cl | -2.9% | -7.1% | u | -1.6 | 18.6% | 13.5%
CCOC(=O)Cc1csc(NC(=O)Nc2ccc(OC(F)(F)F)cc2)n1 | 18.3% | 8.6% | 11.5% | -2.7 | 0.9% | 7.8%
CC12CCC(C(=O)N3CCCCC3)([C@H](Br)C1=O)C2(C)C (some centres not stated) | -15.9% | 13.4% | x | 6.7 | 6.3% | 22.9%
CCCn1c(-c2ccc(F)cc2)nc2c(N3CCN(C)CC3)nc(C)nc21 | u | x | u | 1.6 | 1.4% | 9.5%

Screening results (PubChem BioAssay)
